Assay outcomes as filed in PubChem BioAssay.
GALR2 blocker – antagonists of human galanin receptor 2 (GALR2). O43603. 140,000 compounds, 0.39% hits. inhibition, % at 4 µM. GALR2-expressing cells, antagonist mode;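 note: cells stimulated with galanin 1-16 at roughly its EC80; 0% = agonist challenge control and 100% = basal control without agonist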
Target sequence (O43603 whole entry, looked up): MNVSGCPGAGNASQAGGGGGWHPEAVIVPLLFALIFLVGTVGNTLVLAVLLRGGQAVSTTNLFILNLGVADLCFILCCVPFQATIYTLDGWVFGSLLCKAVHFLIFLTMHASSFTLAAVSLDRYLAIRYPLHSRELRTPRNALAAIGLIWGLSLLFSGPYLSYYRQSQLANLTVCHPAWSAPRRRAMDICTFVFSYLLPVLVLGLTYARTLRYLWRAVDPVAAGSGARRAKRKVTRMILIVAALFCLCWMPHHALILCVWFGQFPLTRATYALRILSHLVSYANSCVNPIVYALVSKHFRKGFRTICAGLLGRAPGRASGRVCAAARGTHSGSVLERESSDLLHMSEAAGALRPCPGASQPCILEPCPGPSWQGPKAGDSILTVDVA
Mac1 fbg inh – CD11b/CD18-fibrinogen binding inhibition; inhibition, % at 10 µM; K562 CD11b/CD18 adhesion to fibrinogen, ATPlite luminescence; Mn2+ added to activate the integrin; 93,000 compounds, 0.54% hits;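 active = primary inhibition of 50% or more at 10 µM, then 40% or more on retest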
GALR2 agonist – activates the human galanin receptor 2; O43603; AID 803; GALR2-expressing cells, agonist activation read-out; 140,000 compounds, 0.48% hits; activation, % (concentration not given with the values); in the data active = activation above about 5%, passing the limit was not always enough;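 note: 0% = vehicle buffer wells and 100% = reference agonist at full effect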
S1P2 ag – activates the human S1P2 receptor; O95136; S1P2-expressing cell line, agonist reporter read-out; activation, % at 4.5 µM; 97,000 compounds, 0.46% hits; AID 729; in the data active = activation above about 16%;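 note: 0% = vehicle low control and 100% = maximal reference agonist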
S1P2 blocker – S1P2 (human) receptor antagonism; O95136; cell-based S1P2 antagonist assay, inhibition at 5 uM; inhibition, % at 5 µM; 97,000 compounds, 0.21% hits; in the data active = inhibition above about 45%;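 note: CRE beta-lactamase reporter cells expressing human S1P2 stimulated with S1P; 0% = agonist at EC80 alone and 100% = agonist plus reference antagonist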
Mac1 fbg enh – CD11b/CD18-fibrinogen binding enhancement | P05107+P11215 | K562 CD11b/CD18 adhesion to fibrinogen, ATPlite luminescence | activation, % at 10 µM | 93,000 compounds, 0.07% hits | AID 1499;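 active = 10 µM primary screen giving 50% or more activity, confirmed by 40% or more on retest at that dose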
GALR2 ant conf – GALR2 (human) antagonism confirmed; shares compounds with GALR2 blocker; GALR2-expressing cells, antagonist mode, inhibition; inhibition, % at 4 µM; 480 compounds, 60% hits; AID 866;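 note: cells stimulated with galanin at about its EC80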
BLA inh counter – counter-screen for GALR2 antagonists: beta-lactamase reporter inhibitors | CHO NFAT-BLA reporter, beta-lactamase FRET, thapsigargin-stimulated | inhibition, % at 4.2 µM | shares compounds with GALR2 blocker | AID 867 | 480 compounds, 36% hits;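 active = inhibition above the mean inhibition across tested compounds plus 3 SD, cut at about 27% in these data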;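 note: 0% = 500 nM thapsigargin stimulated wells and 100% = unstimulated BSA only wells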
Active calls of the source: *. Rows were chosen to be rich in hits. Some 1.4% of all compounds tested hit in one or more screens of this group. Cut-off read from the data, not from the text of the source, unless noted: active = inhibition above about 27%; inactive = the rest.

Screening CCN(CC)S(=O)(=O)c1ccc(Cl)c(C(=O)Nc2ccc(Cl)cc2[N+](=O)[O-])c1 returned GALR2 blocker 28.4*, GALR2 agonist -1.8, GALR2 ant conf 19.7 and BLA inh counter 11.8.
Cc1cccc2sc(NC(=O)C3CCN(S(=O)(=O)c4cc([N+](=O)[O-])ccc4Cl)CC3)nc12 was read as GALR2 blocker 27.1*, Mac1 fbg inh 99.1, GALR2 agonist -1.2, Mac1 fbg enh -5.7, GALR2 ant conf 22.5 and BLA inh counter 20.8.
N#C/C(=C\c1ccc(Sc2ccc(Cl)cc2)o1)c1nc2ccccc2[nH]1 was read as GALR2 blocker 31.9*, Mac1 fbg inh 98.5, GALR2 agonist 0.1, Mac1 fbg enh -6.0, GALR2 ant conf 34.7* and BLA inh counter 28.8*.
`Oc1ccccc1/C=N/Nc1ccccc1` gave GALR2 blocker 29.5*, GALR2 agonist -1.2, GALR2 ant conf 37.8* and BLA inh counter 12.9.
O=C(NCc1ccccc1)c1c(F)c(F)c(F)c(F)c1F was read as GALR2 blocker 10.7, Mac1 fbg inh 43.4, GALR2 agonist -1.5, S1P2 ag -2.8, S1P2 blocker 10.1 and Mac1 fbg enh -3.9.
For CC1=C(C)CC(C(=O)NCc2ccc3c(c2)OCO3)C(C(=O)O)C1 (stereo not drawn) the results were GALR2 blocker -1.7, Mac1 fbg inh 26.5, GALR2 agonist -0.5, S1P2 ag -1.8, S1P2 blocker 13.1 and Mac1 fbg enh -1.2.
`Cc1[nH]c2ccccc2c1/C=C(\C#N)C(=O)NCc1ccccc1` gave GALR2 blocker 32.5*, GALR2 agonist 0.1, GALR2 ant conf 21.8 and BLA inh counter 4.5.
`CCOC(=O)c1cc([N+](=O)[O-])c([N+](=O)[O-])cc1NC(C)=O` gave GALR2 blocker 41.2*, GALR2 agonist -0.7, GALR2 ant conf 48.4* and BLA inh counter 7.4.
Screening CN(C(=S)NC1CCCCC1)C1(c2ccccc2Cl)CCCCC1=O (stereo not drawn) returned GALR2 blocker 27.4*, Mac1 fbg inh -2.0, GALR2 agonist -0.2, Mac1 fbg enh 2.1, GALR2 ant conf 33.7* and BLA inh counter 8.3.
For CC1(C)C2CCC1(CS(=O)(=O)N1CCOCC1)C(=O)C2 (stereo not drawn) the results were GALR2 blocker 2.1, Mac1 fbg inh 2.4, GALR2 agonist -1.0, S1P2 ag -2.4, S1P2 blocker 5.1 and Mac1 fbg enh -1.1.
`COc1cc(OC)c(OC)cc1/C=C/C(=O)c1ccc(NS(=O)(=O)c2ccc(C)cc2)cc1` gave GALR2 blocker 31.4*, GALR2 agonist -0.8, GALR2 ant conf 20.9 and BLA inh counter 19.4.
For CCN1C(=O)c2cccc3c(S(=O)(=O)Nc4nc(C)cs4)ccc1c23 the results were GALR2 blocker 1.8, Mac1 fbg inh 4.7, GALR2 agonist -1.8, S1P2 ag -3.4, S1P2 blocker -8.8 and Mac1 fbg enh -3.2.
`O=C1/C(=C/c2ccco2)N=C(N2CCCCC2)N1c1ccccc1` gave GALR2 blocker 8.0 and GALR2 agonist 0.5.
`Cc1ccc(S(=O)(=O)CC2CSc3nc4ccccc4n32)cc1` (stereo not drawn) gave GALR2 blocker 36.3*, Mac1 fbg inh 92.8*, GALR2 agonist -1.3, S1P2 ag -4.8, S1P2 blocker 58.0*, Mac1 fbg enh -11.7, GALR2 ant conf 29.1* and BLA inh counter 7.1.
For CCn1c(=N)c(C(=O)OC)cc2c(=O)n3ccccc3nc21 the results were Mac1 fbg inh 39.9 and Mac1 fbg enh -3.2.
Oc1ccc(CN2CCN(Cc3ccccc3)CC2)c2cccnc12 was read as GALR2 blocker 12.9, GALR2 agonist -1.1, S1P2 ag -7.4 and S1P2 blocker 20.9.
